Inconclusive results are not listed. Where a call stands in place of a potency, no number is given. Calls of active or inactive are those of the source. Calls come from the whole dose curve; as a rule, active = well fitted activation curve with a large enough effect in the repeat runs; inconclusive = weak or mixed curves; inactive = no such curve, though single readings can be large or run the other way.
What follows are compounds tested against Aryl hydrocarbon receptor (Homo sapiens) (UniProt P35869) (assay: qHTS assay to identify small molecule that activate the aryl hydrocarbon receptor (AhR) signaling pathway (AID 743085; note: nearly all actives have a fitted effect of over 15% in size;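 for activation: HG2L7.5c1 human HepG2 liver cells with stably integrated DRE-driven firefly reporter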)). Conditions: HepG2 AhR-luc (HG2L7.5c1), luciferase, 24 h; series mostly up to 70.3 µM.
Aryl hydrocarbon receptor (Homo sapiens), sequence (P35869 whole entry, looked up): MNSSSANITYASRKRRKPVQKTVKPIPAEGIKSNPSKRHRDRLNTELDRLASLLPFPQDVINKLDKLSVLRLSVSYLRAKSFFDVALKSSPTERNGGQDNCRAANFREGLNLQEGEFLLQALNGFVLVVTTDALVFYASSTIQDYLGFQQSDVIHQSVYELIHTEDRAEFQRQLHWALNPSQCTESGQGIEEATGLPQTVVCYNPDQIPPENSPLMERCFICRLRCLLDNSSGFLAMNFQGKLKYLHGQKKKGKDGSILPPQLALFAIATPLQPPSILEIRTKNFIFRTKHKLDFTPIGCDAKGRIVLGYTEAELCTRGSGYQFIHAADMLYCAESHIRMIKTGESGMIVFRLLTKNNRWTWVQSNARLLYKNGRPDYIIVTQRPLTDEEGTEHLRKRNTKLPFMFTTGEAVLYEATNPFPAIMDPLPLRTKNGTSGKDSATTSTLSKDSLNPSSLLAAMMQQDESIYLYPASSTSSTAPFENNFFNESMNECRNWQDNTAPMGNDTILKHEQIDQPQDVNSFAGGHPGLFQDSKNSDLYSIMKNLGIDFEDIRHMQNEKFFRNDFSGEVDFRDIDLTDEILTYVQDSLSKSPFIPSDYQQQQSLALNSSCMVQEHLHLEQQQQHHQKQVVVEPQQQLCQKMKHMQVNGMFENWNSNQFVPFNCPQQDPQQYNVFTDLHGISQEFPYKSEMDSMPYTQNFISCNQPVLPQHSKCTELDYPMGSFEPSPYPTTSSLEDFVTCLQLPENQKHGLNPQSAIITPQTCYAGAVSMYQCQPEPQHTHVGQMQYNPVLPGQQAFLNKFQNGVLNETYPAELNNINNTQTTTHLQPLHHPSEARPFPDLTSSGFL
Procedure, shortened: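 24 h compound exposure, 37C, HepG2-derived HG2L7.5c1 cells with DRE-responsive luciferase. Readouts: fluorescence viability, then luminescence at room temperature after 30 min.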
Potency is the fitted concentration of half-maximal effect.

Structure (SMILES) | Potency
CCC(NC(C)C)C(O)c1ccc(O)c(O)c1 (stereo unspecified) | inactive
CN1C(=O)C[C@@H](C(=O)N[C@@H](Cc2cnc[nH]2)C(=O)N2CCC[C@H]2C(N)=O)NC1=O | inactive
CC1(C)S[C@@H]2[C@H](NC(=O)[C@@H](NC(=O)N3CCNC3=O)c3ccccc3)C(=O)N2[C@H]1C(=O)O | inactive
O=C(O)c1cc2cc(Cc3cccnc3)ccc2o1 | inactive
O=C(O)c1ccc(NC2OC[C@@H](O)[C@H](O)[C@H]2O)cc1 (stereo partly specified) | inactive
CCN1\C(=C/C=C/C=C/c2sc3ccccc3[n+]2CC)Sc2ccccc21 | inactive
CCCCCCOC(=O)c1cccnc1 | inactive
N[C@H](C(=O)O)[C@@H]1CC(Cl)=NO1 | inactive
CCN(CC)CCn1c(=O)c(Cc2ccc(OC)cc2)nc2ccccc21 | inactive
CCCCC[C@H](O)/C=C/[C@@H]1[C@@H](C/C=C\CCCC(=O)O)[C@@H](O)C[C@H]1O | inactive
CC(C)=CCC/C(C)=C/CC/C(C)=C/CC/C(C)=C/CC1=C(C)C(=O)c2ccccc2C1=O | 10.6 µM (active)
CC(C)NCC1CCc2cc(CO)c([N+](=O)[O-])cc2N1 (stereo unspecified) | inactive
NCC(O)CC(=O)O (stereo unspecified) | inactive
FC(F)(F)COCC(F)(F)F | inactive
CC1=C(/C=C/C(C)=C/C=C/C(C)=C/C=C/C=C(C)/C=C/C=C(C)/C=C/C2=C(C)CCCC2(C)C)C(C)(C)CCC1 | inactive
C[C@@H]1O[C@@H](OC[C@H]2O[C@@H](Oc3c(-c4ccc(OCCO)c(OCCO)c4)oc4cc(OCCO)cc(O)c4c3=O)[C@H](O)[C@@H](O)[C@@H]2O)[C@H](O)[C@H](O)[C@H]1O | inactive
NS(=O)(=O)c1cc(Cl)c(Cl)c(S(N)(=O)=O)c1 | inactive
C[C@]12O[C@H](C[C@]1(O)CO)n1c3ccccc3c3c4c(c5c6ccccc6n2c5c31)CNC4=O | 0.531 µM (active)
CC1(C)S[C@@H]2[C@H](N3C(=O)C(c4ccccc4)NC3(C)C)C(=O)N2[C@H]1C(=O)O (stereo partly specified) | inactive
Nc1c(CC(=O)O)cccc1C(=O)c1ccccc1 | inactive
c1ccc(-c2ccc(C(c3ccccc3)n3ccnc3)cc2)cc1 (stereo unspecified) | 1.06 µM (active)
CNCC(=O)N[C@@H](CCCN=C(N)N)C(=O)N[C@H](C(=O)N[C@@H](Cc1ccc(O)cc1)C(=O)N[C@H](C(=O)N[C@@H](Cc1cnc[nH]1)C(=O)N1CCC[C@H]1C(=O)N[C@@H](C)C(=O)O)C(C)C)C(C)C | inactive
C/C=C/C1=C(C(=O)O)N2C(=O)[C@@H](NC(=O)[C@H](N)c3ccc(O)cc3)[C@H]2SC1 | inactive
C=N[C@@H](C(=O)N[C@@H]1C(=O)N2[C@@H]1SC(C)(C)[C@@H]2C(=O)O)c1ccccc1 | inactive
CO[C@H]1C[C@H](O[C@H]2[C@H](C)[C@@H](O[C@@H]3O[C@H](C)C[C@H](N(C)C)[C@H]3O)[C@@H](C)C[C@]3(CO3)C(=O)[C@H](C)[C@@H](O)[C@@H](C)[C@@H](C)OC(=O)[C@@H]2C)O[C@@H](C)[C@@H]1O | inactive
NC[C@H]1O[C@H](O[C@H]2[C@H](O)[C@@H](O[C@H]3O[C@H](CO)[C@@H](O)[C@H](N)[C@H]3O)[C@H](N)C[C@@H]2N)[C@H](N)C[C@@H]1O | inactive
